Only some compounds are listed: those with a hit (about 17% of all), similar ones and a draw of the others.
DT40 TDP1 no CPT – qHTS for Inhibitors of human tyrosyl-DNA phosphodiesterase 1 (TDP1): qHTS in cells in absence of CPT; 420,000 compounds, 15% hits; DT40 Tdp1-/- hTDP1 cells, no CPT, ATP luminescence, 48 h; Potency, µM (top dose mostly 46.2 µM), hits mostly inhibitors; further: nearly all actives have a fitted effect of over 55% in size
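Compound effects on proliferation are scored in DT40 Tdp1-/-;hTDP1 cells in the absence of CPT. ATP levels (CellTiter-Glo luminescence) are recorded after a ≥48 hr, 37 °C incubation.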
TDP1 cell CPT – qHTS for Inhibitors of human tyrosyl-DNA phosphodiesterase 1 (TDP1): qHTS in cells in presence of CPT. chicken DT40 Tdp1-/-;hTDP1 cells + 20 nM CPT, ATP luminescence, 48 h. Potency, µM (titrated, usually from 46.2 µM), most hits filed as inhibitors. 420,000 compounds, 12% hits. AID 686979, 2013; further: nearly all actives have a fitted effect of over 55% in size
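Cell growth measured by CellTiter-Glo luminescence after a minimum 48 h, 37 C compound exposure with 20 nM CPT in Tdp1-knockout DT40 cells stably expressing hTDP1, seeded 400/well; qHTS titration format.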
S2 tox – Viability Counterscreen for Primary qHTS for Inhibitors of ATXN expression | S2 cells (HEK-293 line with an ATXN2-luciferase reporter) viability, CellTiter-Fluor protease fluorescence, 24 h | Potency, µM (doses to about 56.7 µM), usual class: cytotoxic | 400,000 compounds, 0.49% hits | AID 651635, 2014; further: nearly all actives have a fitted effect of over 40% in size
TGFb inhibitor – qHTS for Inhibitors of TGF-b; 410,000 compounds, 1.2% hits; Potency, µM (doses to about 46.1 µM), most hits filed as inhibitors; HepG2 CAGA-GFP TGF-b/SMAD3 reporter, GFP fluorescence, 18 h; TGF-beta stimulated, 500 pg/mL final; AID 588855, 2011; further: nearly all actives have a fitted effect of over 65% in size
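GFP signal (ex488/em500-530) from TGF-beta-stimulated HEPG2 CAGA-GFP cells, 500 pg/mL final, 18 h at 37 degrees C in DMEM plus 1% FBS, normalized to unstimulated and DMSO-stimulated controls.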
HepG2 viability – qHTS for Inhibitors of TGF-b: Cytotox Counterscreen; 410,000 compounds, 0.76% hits; HepG2 CAGA-GFP viability, ATP luminescence, 18 h; Potency, µM (series often up to 46.1 µM), most hits filed as cytotoxic
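CellTiter-Glo luminescence gave cytotoxicity after 18 hours at 37 degrees C. The cells were HepG2 CAGA-GFP in 1% FBS DMEM, stimulated with 500 pg/mL TGF-beta after compound addition. %Activity was normalised to no-cell wells (complete cell-killing) and DMSO (no toxicity), and curves were fitted and classified.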
ATXN2 expr inh – Primary qHTS for Inhibitors of ATXN expression; HEK-293 ATXN2-luciferase reporter, luminescence, 24 h; Potency, µM (titrated, usually from 57 µM), hits mostly inhibitors; 360,000 compounds, 0.72% hits; AID 1745845, 2022; further: nearly all actives have a fitted effect of over 55% in size
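ATXN2-luciferase reporter cells (luciferase flanked by upstream and downstream ATXN2 gene portions) were treated 24 h at 37 °C with compounds at up to 57 uM. SteadyGlo luminescence gave expression; GF-AFC fluorescence gave viability.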
Large screens that a line does not name were inactive; ! = not active in a repeat. The call rests on the fitted dose curve; in most records, active means well fitted curve in the direction sought with a large enough effect; inconclusive means small, poorly fitted or top-dose-only effect, or another doubt; inactive means no such curve, though single readings can be large; an effect the other way counts as inactive or inconclusive.

Cc1ccccc1-c1nnc(CN2CCC(C)CC2)o1	none
CCc1c(-c2ccccc2F)ncn1Cc1cccc(-c2ccccc2)c1	DT40 TDP1 no CPT 2.6µM, TDP1 cell CPT 2.6µM (no result: S2 tox, TGFb inhibitor, HepG2 viability, ATXN2 expr inh)
CN(CC(=O)Nc1ccc(F)cc1[N+](=O)[O-])C1CCS(=O)(=O)C1 (centres undefined)	S2 tox inconclusive
CC(O)CSc1nc2c(c(=O)n(C)c(=O)n2C)n1CCCc1ccccc1 (centres undefined)	DT40 TDP1 no CPT inconclusive, TDP1 cell CPT inconclusive
CC1CCN(C(=O)c2cccc(S(=O)(=O)N3CCN(c4ccccc4)CC3)c2)CC1	DT40 TDP1 no CPT inconclusive, TDP1 cell CPT inconclusive
C=CCn1c(SCC(=O)c2[nH]c(C)c(C(=O)OCC)c2C)nc2scc(-c3ccc(OC)cc3)c2c1=O	DT40 TDP1 no CPT 15µM, TDP1 cell CPT 9.2µM, S2 tox inconclusive, ATXN2 expr inh inconclusive
COc1ccc(CC(=O)N2CCc3cc(OC)c(OC)cc3C2COc2cc(C)cc(C)c2)cc1OC (centres undefined)	DT40 TDP1 no CPT 18.4µM, TDP1 cell CPT 18.4µM, TGFb inhibitor 14.1µM
Cc1ccccc1Nc1c(-c2cccc(N(C)C)c2)nc2ccc(Br)cn12	DT40 TDP1 no CPT 23µM, TDP1 cell CPT 13µM
Cc1c(C)n(CC(O)CN2CCCCC2)c2ccccc12 (centres undefined)	none
O=C(NC[C@@H]1CCCO1)c1cccc2c1C(=O)c1ccc(Cl)cc1S2(=O)=O	S2 tox inconclusive
Cc1ccc2nc(-c3ccc(NC(=S)NC4CC(C)(C)NC(C)(C)C4)cc3)sc2c1	DT40 TDP1 no CPT 6.51µM, TDP1 cell CPT 3.66µM, S2 tox inconclusive, TGFb inhibitor inconclusive, HepG2 viability 12.6µM
O=C(c1cccc(S(=O)(=O)N2CCN(c3ccc(F)cc3)CC2)c1)N1CCN(c2ccccc2O)CC1	DT40 TDP1 no CPT inconclusive, TDP1 cell CPT inconclusive, TGFb inhibitor inconclusive
COc1cccc(OC)c1C(=O)Nc1ccc(-c2nc3ncccc3o2)cc1	DT40 TDP1 no CPT inconclusive
COC(=O)CCCNC(=O)c1ccc(OS(=O)(=O)c2cc([N+](=O)[O-])ccc2C)cc1	none
Cc1cccc(N2CCN(C(=O)c3ccc4c(c3)NC(=O)C(CSCc3cccc(F)c3)N4)CC2C)c1 (centres undefined)	DT40 TDP1 no CPT inconclusive, TDP1 cell CPT inconclusive
O=C(/C=C/c1ccc(Cl)cc1Cl)Nc1ccncc1	DT40 TDP1 no CPT 15µM, TDP1 cell CPT inconclusive, TGFb inhibitor inconclusive
COc1ccccc1CNc1ncnc2onc(-c3ccc(Cl)cc3)c12	DT40 TDP1 no CPT 21µM, TDP1 cell CPT inconclusive
CCOC(=O)c1ccc(S(=O)(=O)N2CCN(CCC#N)CC2)cc1	none
COc1ccc(-n2c(=O)c3sc4ccccc4c3n(CC(=O)Nc3ccccc3F)c2=O)cc1	none
COCCn1c(C)cc(C2=NNC(=Nc3ccc(OC)cc3)SC2)c1C	DT40 TDP1 no CPT 11.6µM, TDP1 cell CPT 23.1µM, S2 tox inconclusive
COc1ccc(C(=O)Oc2ccc(C(c3c(C)[nH][nH]c3=O)c3c(C)[nH][nH]c3=O)cc2)cc1	none
Cc1cc2c(c(-c3ccc4nc(C)ccc4c3)c1)OC(CNC(=O)Cc1ccn(C)c1)C2 (centres undefined)	DT40 TDP1 no CPT inconclusive, TDP1 cell CPT inconclusive (no result: TGFb inhibitor, HepG2 viability, ATXN2 expr inh)
C=C1C(=O)O[C@H]2C[C@]3(C)C([C@@H](OC(=O)/C(C)=C/C)[C@H]12)[C@](C)(O)CC[C@H]3O (some centres undefined)	DT40 TDP1 no CPT 8.2µM, TDP1 cell CPT 15µM, S2 tox inconclusive, TGFb inhibitor inconclusive (no result: ATXN2 expr inh)
O=C(Nc1ccccc1)N1CCCN(c2nccc(C(F)(F)F)n2)CC1	DT40 TDP1 no CPT inconclusive, TDP1 cell CPT 29µM
COc1ccc(-c2csc3ncnc(N4CCN(c5cccc(OC)c5)CC4)c23)cc1	DT40 TDP1 no CPT 18µM, TDP1 cell CPT 16µM, TGFb inhibitor inconclusive
CCS(=O)(=O)N1CCc2cc(C(=O)N3CCN(c4ccccc4)CC3)ccc21	DT40 TDP1 no CPT 15µM, TDP1 cell CPT 16µM
COc1ccc(S(=O)(=O)N2CCCC2CNC(=O)C(=O)NCc2ccccc2Cl)cc1 (centres undefined)	DT40 TDP1 no CPT 23µM, TDP1 cell CPT inconclusive
Cc1cccc(NC(=O)c2nc[nH]c2C(=O)N[C@@H](CC(C)C)C(=O)OC(C)(C)C)c1	DT40 TDP1 no CPT inconclusive, TDP1 cell CPT inconclusive, S2 tox inconclusive, TGFb inhibitor inconclusive
O=[N+]([O-])c1nn(-c2ccc3c(c2)OCCO3)n(O)c1=Nc1ccc(Cl)cc1	DT40 TDP1 no CPT 16µM, TDP1 cell CPT 23µM, TGFb inhibitor inconclusive, ATXN2 expr inh inconclusive
O=C(NCC(=O)N(c1cccnc1)C(C(=O)NC1CCCC1)c1cccs1)c1ccco1 (centres undefined)	none
Cc1nc(C)c(C(=O)Nc2ccc(Oc3ccccc3)cc2)o1	DT40 TDP1 no CPT 15µM, TDP1 cell CPT inconclusive
Cc1cc(NC(=O)CS(=O)(=O)c2cn(Cc3ccccc3Cl)c3ccccc23)no1	DT40 TDP1 no CPT inconclusive, TDP1 cell CPT inconclusive, TGFb inhibitor inconclusive
COc1ccc(-c2cn3c(n2)sc2cc(C(=O)NCCCN4CCCCC4)ccc23)cc1	DT40 TDP1 no CPT 0.73µM, TDP1 cell CPT 1µM, TGFb inhibitor inconclusive (no result: S2 tox, ATXN2 expr inh)
CCn1c(O)c(N=NC(=O)CNC(=O)/C=C/c2ccccc2)c2ccccc21	DT40 TDP1 no CPT inconclusive, TDP1 cell CPT inconclusive
Cc1ccc(Cc2c(-c3ccc(C#N)cc3)nc3ccc(Br)cn23)cc1	DT40 TDP1 no CPT inconclusive, TDP1 cell CPT 20.6µM
CC(=O)C1=CCC(c2ccccc2)N(Cc2ccccc2)C1 (centres undefined)	DT40 TDP1 no CPT 15µM, TDP1 cell CPT inconclusive (no result: S2 tox, TGFb inhibitor, HepG2 viability, ATXN2 expr inh)
COc1ccc2nc(NC(=O)c3ccccc3C(=O)O)sc2c1	none
CC(C)(Nc1ccccc1)C(=O)c1ccccc1	none
CC1(C)CC2CC(C)(CN2S(=O)(=O)c2cccc(C(=O)O)c2)C1 (centres undefined)	none
O=C(NC(Cc1ccccc1)C(=O)N1CCN(c2ccc(F)cc2)CC1)c1ccccc1 (centres undefined)	DT40 TDP1 no CPT 26µM, TDP1 cell CPT inconclusive (no result: ATXN2 expr inh)
Cc1cccn2c(=O)c3cc(C(=O)NC4CCCC4)c(=N)n(CCc4ccccc4)c3nc12	DT40 TDP1 no CPT 3.7µM, TDP1 cell CPT 2.9µM (no result: S2 tox)
CN(C)S(=O)(=O)c1cccc(NC(=O)CSc2nc3c(cc2C#N)C(=O)CC(C)(C)C3)c1	DT40 TDP1 no CPT 7.31µM, TDP1 cell CPT 9.2µM, TGFb inhibitor inconclusive
CC(C)(C)c1ccc(OCCNCc2ccccc2)cc1	DT40 TDP1 no CPT inconclusive, TDP1 cell CPT inconclusive
COc1ccc2nc(NC(=O)C3CCCN(S(=O)(=O)c4cccs4)C3)sc2c1 (centres undefined)	DT40 TDP1 no CPT 18µM, TDP1 cell CPT inconclusive
